The list is not random: actives were taken first. Their share in the collection is about 3.4%.
MITF inh = MITF inhibitors, primary screen, biochemical, AlphaScreen, human; Microphthalmia-associated transcription factor (Homo sapiens), O75030; AlphaScreen MITF homodimerization, bead proximity signal; inhibition, % at 2.6 µM; 650,000 compounds, 0.91% hits; in the data active = inhibition above about 50%;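 also: 0% = vehicle wells with protein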
FBW7 act = FBW7 E3 ligase activators, primary screen, biochemical, AlphaScreen, human | AID 1259310, 2017 | normalized activity (activation), % at 26.1 µM | F-box/WD repeat-containing protein 7 (Homo sapiens), Q969H0 | 650,000 compounds, 0.13% hits | AlphaScreen FBW7–phospho-cyclin E peptide binding, activator screen; in the data active = normalized activity above about 1.9%;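 also: purified mutant Fbw7 with reduced substrate affinity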
TEAD-YAP block = TEAD-YAP interaction inhibition, primary screen, TEAD-YAP interaction inhibitor project, luminescence, HEK-TIYL cells; TEAD-Gal4/YAP UAS-luciferase luminescence; inhibition, % at 9.12 µM; 640,000 compounds, 1.4% hits; in the data active = inhibition above about 32%;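 also: 0% = median of test compound wells and 100% = reference inhibitor wells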
GPR151 ag = activators of human GPR151, primary screen, cell-based, PathHunter beta-arrestin, luminescence. G-protein coupled receptor 151 (Homo sapiens), Q8TDV0. PathHunter beta-arrestin GPR151 cells. activation, % at 11.2 µM. 650,000 compounds, 1% hits. AID 1508602, 2020; in the data active = activation above about 4.9%;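 also: 0% = median of compound wells and 100% = cells with positive control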
Target sequence (Q8TDV0 whole entry, looked up): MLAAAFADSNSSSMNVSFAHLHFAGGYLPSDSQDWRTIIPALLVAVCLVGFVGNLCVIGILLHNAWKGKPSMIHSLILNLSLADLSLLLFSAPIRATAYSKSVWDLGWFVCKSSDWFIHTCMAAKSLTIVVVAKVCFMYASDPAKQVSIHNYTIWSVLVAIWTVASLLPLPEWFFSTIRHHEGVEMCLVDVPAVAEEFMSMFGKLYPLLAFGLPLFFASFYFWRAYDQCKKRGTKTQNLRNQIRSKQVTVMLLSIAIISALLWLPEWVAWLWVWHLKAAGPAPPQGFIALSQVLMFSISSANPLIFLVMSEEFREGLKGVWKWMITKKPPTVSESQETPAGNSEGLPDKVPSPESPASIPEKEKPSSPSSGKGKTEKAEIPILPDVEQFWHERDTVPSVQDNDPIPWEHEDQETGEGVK
GPR151 conf act = GPR151 activators, triplicate retest, confirmation, cell-based, PathHunter beta-arrestin, luminescence | shares compounds with GPR151 ag | GPR151 PathHunter beta-arrestin cells, 90 min; % of EA-reagent control over plate median | activation, % at 11.2 µM | 6,700 tested, under 10 active;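 active = mean percent activation across replicates above the confirmation screen cutoff of 4.91%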
GPR119 counter = GPR119 activators in beta-arrestin cells, counter-screen for GPR151 activator project, cell-based, PathHunter beta-arrestin, luminescence, triplicate | shares compounds with GPR151 ag | 90 min; 0 = compound-well median, 100 = enzyme-acceptor control | activation, % at 11.2 µM | 6,700 compounds, 0.3% hits | AID 1508611, 2020;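 active = mean percent activation in the counterscreen above 29.09%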;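 also: counterscreen on off-target GPR119 to flag nonselective hits from the GPR151 activator screen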
* = called active by the depositor; · = no result shown.

SMILES | MITF inh | FBW7 act | TEAD-YAP block | GPR151 ag | GPR151 conf act | GPR119 counter
O=C(O)Cn1cnc2sc3c(c2c1=O)CCC3 | 29.7 | -1.2 | 0.7 | -1.1 | · | ·
Cc1ccc(NC(=O)c2cccc(S(=O)(=O)Nc3cccc(C(=O)O)c3)c2)cc1 | -10.8 | 0.0 | 8.0 | 6.4* | -0.9 | -0.9
COc1ccc(NC(=O)c2ccoc2C)c(OC)c1 | 16.6 | 0.0 | -12.0 | 6.1* | -0.3 | -11.6
COc1ccc(CNC(=O)c2cnc3ccccn23)cc1 | 8.0 | -0.3 | -10.9 | 0.4 | · | ·
C=CCOc1ccc(/C(O)=C2/C(=O)C(=O)N(CCCN(C)C)C2c2ccc(F)cc2)cc1C (centres undefined) | -1.3 | 0.2 | -5.4 | 1.1 | · | ·
CC1CN(C(=O)COC(=O)C2CCC(C(C)(C)C)CC2)CC(C)O1 (centres undefined) | 7.5 | 0.3 | -6.3 | -0.1 | · | ·
Cc1cccc(OCC(O)CN2CCCCCC2)c1C (centres undefined) | 1.4 | -0.1 | 4.4 | 9.8* | -0.1 | -1.6
COc1ccccc1Nc1nc(-c2cccc(NC(C)=O)c2)cs1 | -1.9 | 0.0 | -67.0 | 2.0 | · | ·
C/C(=N\NC(=O)c1ccccc1)c1ccccc1C(=O)O | -12.2 | 0.0 | -49.8 | 0.3 | · | ·
Cc1ncc(CO)c2cc(-c3nnc(Nc4ccccc4F)s3)c(=O)oc12 | -3.3 | 0.1 | -15.0 | 5.8* | -1.7 | -14.0
N[C@H](COc1ccncc1C(=O)Nc1ccc2[nH]ncc2c1)Cc1ccccc1 | 21.1 | 0.1 | -1.2 | -0.6 | · | ·
Cn1c(=O)c2c(nc3n2CC(c2ccc(F)cc2)=NN3CCO)n(C)c1=O | 19.1 | 0.5 | 16.7 | -0.5 | · | ·
c1ccc(OCCn2c(C3CCCO3)nc3ccccc32)cc1 (centres undefined) | 8.7 | -0.2 | 8.2 | 0.1 | · | ·
COc1cccc(-n2c(CCN3C(=O)c4ccccc4C3=O)nc3ccccc3c2=O)c1 | 3.7 | 0.0 | -3.2 | 5.4* | 0.5 | 8.6
O=C1c2c(O)cc(O)cc2O[C@H](c2ccc(O)c(O)c2)[C@@H]1O | -5.5 | -0.1 | 10.7 | -0.4 | · | ·
Cc1c(CNC2CCC(C)CC2)c(C(=O)O)c(C)n1Cc1c(F)cccc1Cl (centres undefined) | 2.0 | 0.1 | 2.8 | 0.4 | · | ·
O=C1CCCN1CCCNc1cc(N2CCC(N3CCOCC3)CC2)ncn1 | -0.1 | 0.1 | 7.4 | 8.5* | -1.3 | -14.3
COC(=O)c1cc(S(=O)(=O)N(C)c2cccc(C)c2)c[nH]1 | 7.0 | 0.0 | -3.2 | -0.7 | · | ·
c1cn2c(-c3ccc4[nH]ccc4c3)cnc2c(Nc2ccc3[nH]ccc3c2)n1 | -10.9 | 0.1 | 0.2 | 2.4 | · | ·
COc1ccc(/C=N/NC(=O)CSc2ccccc2C)cc1 | -9.0 | 0.0 | -2.1 | 1.0 | · | ·
CCSCCOC(=O)C1=C(C)NC2=C(C(=O)CCC2)C1c1cc2c(cc1Br)OCO2 (centres undefined) | 0.0 | 1.1 | -9.3 | 0.7 | · | ·
CCC(C(=O)N1CCCC1)c1ccccc1 (centres undefined) | -11.7 | -0.2 | 2.1 | -0.1 | · | ·
COCCCNC(=O)C1CCC(Cn2c(=O)c3sccc3n(Cc3cccc(C)c3)c2=O)CC1 (centres undefined) | 4.8 | 0.2 | -5.0 | 5.3* | -0.4 | -10.3
CC(C)C[C@H]1C(=O)N2CCN(Cc3cnn(-c4ccccc4Cl)c3)C[C@@H]2C(=O)N1C | -5.1 | -0.4 | -15.5 | 5.8* | 0.4 | 4.0
O=C(N/N=C/c1ccc(C(=O)O)cc1)C(=O)Nc1cccc(Br)c1 | 1.3 | -0.1 | 5.8 | 9.3* | 0.4 | -0.3
CC(C)c1nnc(NC(=O)c2cc(Cl)ccc2Cl)s1 | 6.5 | 0.3 | -11.8 | 5.1* | 1.0 | -8.5
CCOC(=O)C1CCN(C(=O)/C=C/c2ccc([N+](=O)[O-])cc2)CC1 | 14.3 | 0.2 | -12.7 | 0.3 | · | ·
CCC1CN(CCNC(=O)CC2CCCC2)Cc2cc(OC)ccc2O1 (centres undefined) | -3.8 | -0.1 | 5.9 | 6.9* | 2.0 | 4.8
COc1ccc2cccc(NC(=O)c3ccco3)c2n1 | 8.2 | 0.2 | -0.9 | 6.4* | 0.1 | 8.7

Screening results from PubChem BioAssay.
